Data published in PubChem BioAssay AID2012 (Sanford-Burnham Center for Chemical Genomics, 2009).
Out of some 290,000 compounds screened, about 2,700 (0.93%) were called active. The rule behind the calls is not given here. Shown is part of a subset that was picked to be rich in actives.

Target: Eukaryotic translation initiation factor 4H (Homo sapiens) (UniProt Q15056)
Test: human eIF4H binding inhibitors, primary screen, translation initiation inhibitor project, biochemical, uHTS, fluorescence polarization (AID 2012);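 note: calls also rest on retests at 20 µM and on dose response follow-up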
Settings: eIF4H fluorescence polarization binding assay, stronger effect = higher value

Compound | inhibition (at 35 µM) | inhibition (confirmation average, at 20 µM) [%]
CCOc1ccc(N(C)S(=O)(=O)c2cnc[nH]2)cc1 | -1% (inactive) | –
Cc1cc(=O)n2[nH]c(-c3sccc3-n3c(C)ccc3C)cc2n1 | 93.9% (active) | 97.8
COc1ccc(CNS(=O)(=O)c2ccc(-c3cnc(C4CC4)o3)cc2)cc1 | -9.2% (inactive) | –
COc1ccc(-c2c(-c3ccc(OC)cc3O)nc(C)nc2C(F)(F)F)cc1 | -5.5% (inactive) | –
O=C(COc1ccc([N+](=O)[O-])cc1)Nc1ccc(N2CCCC2)cc1 | 13.8% (inactive) | –
Cc1cc(=O)[nH]c(SCc2cc(Cl)ccc2OC(F)F)n1 | -16.4% (inactive) | –
CCN(CC)C(=O)C(=O)Nc1cccc(Br)c1 | -3% (inactive) | –
CC(NC(=O)Cn1cc(C(F)(F)F)cc(Cl)c1=O)c1ccccc1 (stereo not drawn) | 4.6% (inactive) | –
O=C1CC(c2ccccc2)C(=O)N1c1cccc(O)c1 (stereo not drawn) | -6.1% (inactive) | –
O=C(CCCN1C(=O)/C(=C\c2ccco2)SC1=S)Nc1cccc2ccccc12 | 91.9% (inactive) | -11.3
CCCc1cc(C(=O)Nc2ccc(Cl)cn2)cs1 | 2.5% (inactive) | –
CC(=O)Nc1ccc(/C=N/Nc2ccc(C(=O)c3c(C)cc4ccccn34)cc2[N+](=O)[O-])cc1 | 8.5% (inactive) | –
O=C(O)CCC(=O)Nc1ccc(OCC2CCCO2)cc1 (stereo not drawn) | 2.6% (inactive) | –
COc1ccc(CSc2nnnn2-c2ccc(O)cc2)cc1F | -12% (inactive) | –
Cc1ccc(NS(=O)(=O)c2ccc(F)cc2)nc1 | -7.9% (inactive) | –
COc1ccc(-c2noc(CNC(=O)C(C)Oc3ccccc3)n2)cc1 (stereo not drawn) | -4.8% (inactive) | –
O=C1CC(N2CCN(c3ccc(F)cc3)CC2)C(=O)N1c1ccccc1 (stereo not drawn) | -4% (inactive) | –
COc1ccc(CCNC(=O)C(=O)NCC2OCCN2S(=O)(=O)c2cccs2)cc1OC (stereo not drawn) | -4.1% (inactive) | –
COc1ccc(S(=O)(=O)N2CCOC2CNC(=O)C(=O)NCc2ccc(F)cc2)cc1 (stereo not drawn) | -9.2% (inactive) | –
COc1ccc(S(=O)(=O)Nc2ccc(F)cc2)c(C)c1C | 7.4% (inactive) | –
COc1ccc(Nc2cc(Cl)ccc2C(=O)O)cn1 | 96.9% (active) | 74
CCC1C(=O)NCCN1C(=O)c1ccc2nc(Cc3ccc(OC)cc3)oc2c1 (stereo not drawn) | -1.1% (inactive) | –
COc1cccc(NC(=O)C2CCCN(c3ncnc4c3nc3n4CCCCC3)C2)c1 (stereo not drawn) | 2.9% (inactive) | –
COc1ccc(CNC(=O)C(Cc2ccccc2)n2cccc2)cc1 (stereo not drawn) | 1.8% (inactive) | –

Compound | inhibition (at 35 µM) | inhibition (confirmation average, at 20 µM) [%]
CC(=O)c1cccc(NC(=O)C2CCN(C(=O)c3ccccc3Cl)CC2)c1 | 3.5% (inactive) | –
CN1CCCC(OC(=O)COc2ccc(Br)cc2)C1 (stereo not drawn) | 99.9% (active) | 84.2
Cc1ccccc1CN1CCC(C(=O)Nc2ccc(Oc3cccnc3)cc2)CC1 | -4.5% (inactive) | –
CN(C)S(=O)(=O)N1CCC(Oc2cccc(C(=O)NCCCC3CCCC3)c2)CC1 | -18.3% (inactive) | –
COc1cc2c(cc1OC)CN(C(=O)c1cc(S(=O)(=O)N3CCCCC3)ccc1Cl)CC2 | -13.7% (inactive) | –
CCN(CC)c1ccc(/C=N/Nc2nc(C)cc(C)n2)c(O)c1 | 83.3% (active) | 87.6
CCOc1cnc(C(=O)NNC(=O)c2ccccc2Br)o1 | 85.7% (active) | 95
COc1ccc(N2C(=O)C3CCCN3C2c2cccc(OC)c2)cc1 (stereo not drawn) | -6.3% (inactive) | –
NC(=O)c1c(NC(=O)CSc2nnc(-c3ccco3)n2N)sc2c1CCCC2 | 65.9% (active) | 96.5
CCCN(c1ccc(C)cc1)c1nc(=O)c2cccnc2s1 | 91.1% (active) | –
COc1ccccc1N1CC(C(=O)Nc2nnc(SCC(=O)NCC3CCCO3)s2)CC1=O (stereo not drawn) | -4% (inactive) | –
CC(=O)c1cnc(SCCN2C(=O)c3ccccc3C2=O)nc1C | -11.9% (inactive) | –
COc1ccc(NS(=O)(=O)c2cc(NC(=O)C3CCCCC3)ccc2N2CCOCC2)cc1 | 13.7% (active) | 81.1
CCCCc1ccc(NC(=O)NCc2cccnc2)cc1 | -1.5% (inactive) | –
Cc1cc(C)c2c3c(sc2n1)C(c1ccccc1)C(C#N)=C(N)O3 (stereo not drawn) | 1% (inactive) | 28.6
Fc1ccccc1N=C1Nc2cccc3cccc1c23 | -3.8% (inactive) | –
Cc1ccc(C)c(SCc2nc3sc(C(=O)O)c(C)c3c(=O)[nH]2)c1 | 2.9% (inactive) | –
Cn1c(=O)[nH]c(=O)c2c1nc(N1CCN(C(c3ccccc3)c3ccccc3)CC1)n2CCO | 0.3% (inactive) | –
CCN(CC)C(=O)CSC(Nc1cccc(F)c1)=C(C#N)C#N | 63% (active) | 56.7
CSc1nnc(SCc2nc3sc(C(=O)O)c(C)c3c(=O)[nH]2)s1 | 86.3% (active) | –
O=C(CN1CCc2cc3c(cc2C1)OCCCO3)Nc1ccccc1 | 4.5% (inactive) | –
CC(Sc1nc(-c2ccccc2)cc(C(F)(F)F)n1)C(=O)Nc1ccc2c(c1)OCO2 (stereo not drawn) | 4.8% (inactive) | –
COc1ccc(Nc2nc(=O)[nH]nc2C)cc1 | 3.5% (inactive) | –
Cc1ccc2c(c1)N(CC(=O)N1CCC(C)CC1)C(=O)c1cccnc1O2 | -17.4% (inactive) | –

Compound | inhibition (at 35 µM) | inhibition (confirmation average, at 20 µM) [%]
O=C(CCc1nnc2ccc(NCc3ccco3)nn12)Nc1cc(F)ccc1F | 75.2% (active) | 75.7
O=S(=O)(c1ccc(Cl)cc1)c1nc(-c2ccccc2F)oc1NCCN1CCOCC1 | -7.4% (inactive) | –
O=C(CN1CCC(NC(=O)Nc2ccccc2)CC1)Nc1cccc([N+](=O)[O-])c1 | -3.5% (inactive) | –
COc1ccc(CNC(=O)c2cc3c(=O)n4ccccc4nc3n(CC3CCCO3)c2=N)cc1 (stereo not drawn) | -5.4% (inactive) | –
CNc1nc(-c2ccccc2)cc(-c2ccccc2)n1 | -3.9% (inactive) | –
Cc1ccc(NC(=O)c2ccc(Oc3ncccn3)cc2)cc1 | 0.1% (inactive) | –
CCCc1ccc(OCCNC(=O)c2ccccc2Br)cc1 | 8.8% (inactive) | –
O=C(O)CCn1c(Cc2ccccc2)nc2ccccc21 | 0.7% (inactive) | –
COc1ccc(C(=O)/C=C/c2ccc(-c3ccccc3)cc2)cc1CSCC(=O)O | 82.3% (inactive) | 47.3
C=CCNc1nnc(C)c2ccccc12 | -4.9% (inactive) | –
CCN(CC)S(=O)(=O)c1ccc(-c2cn3ccc(C)cc3n2)cc1 | 1.1% (inactive) | –
CCOc1ncccc1C(=O)NCCc1ccc(OC)cc1 | -1.9% (inactive) | –
Cc1ccc(CS(=O)(=O)CCC(=O)NCc2ccc(F)cc2)cc1 | -4.5% (inactive) | –
CCCc1nc(-c2cc3cc(C)ccc3[nH]c2=O)no1 | 2.5% (active) | 79.5
CN(CC1CCCN(CCc2cccc(C(F)(F)F)c2)C1)C(=O)c1ccc2nc[nH]c2c1 (stereo not drawn) | -2% (inactive) | –
COc1ccc(CCNC(=O)CN(C)S(=O)(=O)c2ccc3nc(C)sc3c2)cc1OC | -3% (inactive) | –
COc1cc(/C=N\Nc2ccc([N+](=O)[O-])cn2)ccc1OCC(=O)O | -3.4% (inactive) | –
O=C(N/N=C\C1CC=CCC1)c1ccc(Br)o1 (stereo not drawn) | -1.2% (inactive) | –
Oc1cccc(/C=N/Nc2ccc(Cl)nn2)c1O | 24.2% (inactive) | –
COc1ccc(-c2nnc3n2CCCCC3)cc1 | -12.1% (inactive) | –
O=C(c1ccc(CS(=O)(=O)c2ccccc2)o1)N1CCN(c2ccccc2)CC1 | 93.4% (active) | 73.1
CCC(=O)N1CCCc2ccccc21 | 100% (active) | –
Cc1cc(C(=O)CSc2nc(N)cc(=O)[nH]2)c(C)n1Cc1ccco1 | 43.2% (inactive) | –
CCCCNC(=O)C1(O)c2ccccc2NC(=O)N1c1ccc(Cl)cc1 (stereo not drawn) | -2.3% (inactive) | –

Compound | inhibition (at 35 µM) | inhibition (confirmation average, at 20 µM) [%]
CC(/C=N/NC(=O)c1cc(-c2ccc3ccccc3c2)n[nH]1)=C\c1ccco1 | 66.1% (inactive) | -19.6
O=C(Nc1ccccc1)/C(=C\c1ccco1)NC(=O)c1ccco1 | 26.2% (inactive) | –
CCOC(=O)N1CCN(C(=O)COc2ccc(Br)cc2)CC1 | 5.2% (inactive) | –
CC[C@]1(c2ccccc2OC)C(=O)N(C(=O)OC)N1C(=O)OC | 2.4% (inactive) | –
CC1CN(C(=S)Nc2ccc(S(N)(=O)=O)cc2)CC(C)O1 (stereo not drawn) | 4.3% (inactive) | –
Cn1cccc1C(=O)N1CCc2ccccc2C1 | -1.9% (inactive) | –
COc1ccc(C(C)=O)cc1CSc1nc2nc(C)cc(C)n2n1 | 1.9% (inactive) | –
Cc1nnc(N(Cc2ccco2)C(=O)c2ccno2)s1 | 55.4% (active) | –
Cc1ccc(C(=O)O)cc1-c1ccc(/C=C2\SC(=O)N(CC(=O)Nc3ccc4c(c3)OCO4)C2=O)o1 | 59.7% (active) | –
CS(=O)(=O)N1CCc2nc(-c3ccccc3)sc2C1 | -3.4% (inactive) | –
Cc1ccccc1CN1CCNC(=O)C1CC(=O)NCCC1=CCCCC1 (stereo not drawn) | 5.3% (inactive) | –
Cc1c(Cl)cnc(NC(=O)COC(=O)c2ccc(S(=O)(=O)NCc3ccco3)cc2)c1Cl | 58.6% (active) | 87.4
CCN(CC)c1ccc(/C=N/NC(=O)c2cnccn2)c(O)c1 | 1.5% (inactive) | –
COc1ccc(OC)c(-n2c(-c3ccn[nH]3)n[nH]c2=S)c1 | -6% (inactive) | –
COC(=O)c1cnn2c(C(F)(F)F)cc(-c3ccco3)nc12 | -0.4% (inactive) | –
CCOc1ccc(-c2n[nH]c(=S)n2/N=C/c2cc3c(cc2[N+](=O)[O-])OCO3)cc1 | 86.2% (active) | 80.4
Cc1nc2ccccc2c(=O)n1Cc1ccc([N+](=O)[O-])cc1 | -6.2% (inactive) | –
C=CCN1C(=O)C2(OCCCO2)c2cccc(Cl)c21 | 0.1% (inactive) | –
COc1ccc(CC(=O)N/N=C(\C)c2ccccn2)cc1 | 7.3% (inactive) | –
COc1ccc(NS(=O)(=O)c2ccc(N3CCN(CCO)CC3)c([N+](=O)[O-])c2)cc1 | -9.3% (inactive) | –
O=S(=O)(Oc1ccccc1C(=S)N1CCOCC1)c1ccc(Cl)cc1 | 1% (inactive) | –
c1ccc(CSc2nnc(-c3ccco3)c(-c3ccco3)n2)cc1 | 94.6% (active) | –
CC(Oc1ccccc1)C(=O)Nc1c2c(nn1-c1ccccc1)CS(=O)C2 (stereo not drawn) | -8.2% (inactive) | –
COc1ccccc1C(=O)N/C(=C/c1ccc2c(c1)OCO2)C(=O)Nc1cccc(C(=O)O)c1 | -11.5% (inactive) | –
